Read-out in experiment [1]: Macrophage colony-stimulating factor (MCSF), CSF1 (gene 1435)
The experiment is described as follows: BSK_hDFCGF_MCSF: BioMAP Diversity Plus: hDFCGF Assay for Macrophage colony-stimulating factor (MCSF) Biomarker Activity (AID 2283060). To be noted: primary human foreskin fibroblasts; actives raise or lower the signal. The essentials:
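Primary human foreskin fibroblasts dosed with chemical; 24 h later, M-CSF quantified by ELISA; curves fitted in both directions vs DMSO negative control.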

The nature of experiment [2]: BSK_hDFCGF_SRB: Viability Assessment in the BioMAP Diversity Plus: hDFCGF Assay (AID 2283061).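 Note: cells exposed to compound for 24 h before the read.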 Conditions: primary human foreskin fibroblasts. The essentials:
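Readout is SRB absorbance at 560 nm, reflecting total protein in parallel cultures of human foreskin fibroblasts harvested 24 h after chemical dosing. Activity was fitted bidirectionally relative to DMSO.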

Read-out in experiment [3]: TIMP metallopeptidase inhibitor 1 (TIMP1), TIMP1 (gene 7076)
As to the kind of experiment: BSK_hDFCGF_TIMP1: BioMAP Diversity Plus: hDFCGF Assay for TIMP metallopeptidase inhibitor 1 (TIMP1) Biomarker Activity (AID 2283062). To be noted: primary human foreskin fibroblasts; actives raise or lower the signal. The essentials:
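Human skin fibroblasts (primary), hDFCGF system; compound exposure 24 h; TIMP-1 by ELISA; bidirectional fit vs DMSO negative control; overt cytotoxicity by SRB in parallel wells.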

Read-out in experiment [4]: Monokine induced gamma interferon (MIG), CXCL9 (gene 4283)
As to the kind of experiment: BSK_hDFCGF_MIG: BioMAP Diversity Plus: hDFCGF Assay for Monokine induced gamma interferon (MIG) Biomarker Activity (AID 2283063). Conditions: primary human foreskin fibroblasts; actives raise or lower the signal. The essentials:
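Chemicals were added to primary human foreskin fibroblast cultures, which were sampled 24 h later. MIG levels were then quantified by ELISA and responses fitted in both directions relative to DMSO.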

Read-out in experiment [5]: Matrix Metallopeptidase 1 (MMP1), MMP1 (gene 4312)
The experiment is described as follows: BSK_hDFCGF_MMP1: BioMAP Diversity Plus: hDFCGF Assay for Matrix Metallopeptidase 1 (MMP1) Biomarker Activity (AID 2283064). To be noted: primary human foreskin fibroblasts; actives raise or lower the signal. The essentials:
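Human foreskin fibroblasts exposed to chemical for 24 h; MMP1 detected by ELISA, with DMSO as baseline for bidirectional fitting.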

Read-out in experiment [6]: Vascular cell adhesion molecule 1 (VCAM1), VCAM1 (gene 7412)
The experiment is described as follows: BSK_hDFCGF_VCAM1: BioMAP Diversity Plus: hDFCGF Assay for Vascular cell adhesion molecule 1 (VCAM1) Biomarker Activity (AID 2283065).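 For AC50: VCAM-1 protein level quantified by ELISA after 24 h chemical exposure.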 To be noted: primary human foreskin fibroblasts; actives raise or lower the signal. The method in brief:
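Human foreskin fibroblast primary cells, chemical exposure 24 h; VCAM-1 by ELISA; bidirectional fit, DMSO = negative control/baseline.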

Read-out in experiment [7]: Plasminogen activator inhibitor-1 (PAI1), SERPINE1 (gene 5054)
As to the kind of experiment: BSK_hDFCGF_PAI1: BioMAP Diversity Plus: hDFCGF Assay for Plasminogen activator inhibitor-1 (PAI1) Biomarker Activity (AID 2283066). Conditions: primary human foreskin fibroblasts; actives raise or lower the signal. The essentials: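 Fibroblasts from human foreskin were treated with test chemical. After 24 h, PAI-1 was measured by ELISA. Activity was fitted in both directions relative to DMSO.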

Read-out in experiment [8]: Intercellular Adhesion Molecule 1 (ICAM1), ICAM1 (gene 3383)
As to the kind of experiment: BSK_KF3CT_ICAM1: BioMAP Diversity Plus: KF3CT Assay for Intercellular Adhesion Molecule 1 (ICAM1) Biomarker Activity (AID 2283067). To be noted: primary human keratinocytes with fibroblasts; actives raise or lower the signal. The essentials: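 ICAM-1 levels are measured by ELISA 24 h after dosing a primary human co-culture of keratinocytes and foreskin fibroblasts. Activity in either direction is fitted relative to DMSO vehicle.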

Read-out in experiment [9]: Interferon-gamma inducible Protein 10 (IP10), CXCL10 (gene 3627)
As to the kind of experiment: BSK_KF3CT_IP10: BioMAP Diversity Plus: KF3CT Assay for Interferon-gamma inducible Protein 10 (IP10) Biomarker Activity (AID 2283068). To be noted: primary human keratinocytes with fibroblasts; actives raise or lower the signal. The essentials:
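ELISA read-out of IP-10 after 24 h chemical dosing of human skin primary co-culture (keratinocytes, foreskin fibroblasts). Gain or loss of signal relative to DMSO, bidirectional curve fit.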

The nature of experiment [10]: BSK_KF3CT_SRB: Viability Assessment in the BioMAP Diversity Plus: KF3CT Assay (AID 2283069).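 Note: read 24 h after compound addition; fitted for both signal gain and loss against DMSO baseline.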 To be noted: primary human keratinocytes with fibroblasts. The method in brief: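 Overt cytotoxicity is assessed as total protein by sulforhodamine B staining in parallel human skin co-cultures at 24 h after dosing. DMSO serves as negative control and baseline.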
Read-out in experiment [11]: Interleukin-1 alpha (IL1a), IL1A (gene 3552)
As to the kind of experiment: BSK_KF3CT_IL1a: BioMAP Diversity Plus: KF3CT Assay for Interleukin-1 alpha (IL1a) Biomarker Activity (AID 2283070). To be noted: primary human keratinocytes with fibroblasts; actives raise or lower the signal. The essentials:
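Readout is IL-1a level by ELISA, compared bidirectionally with DMSO as baseline. Cells: human keratinocytes co-cultured with foreskin fibroblasts, harvested 24 h post-dose.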

Read-out in experiment [12]: TIMP metallopeptidase inhibitor 2 (TIMP2), TIMP2 (gene 7077)
The experiment is described as follows: BSK_KF3CT_TIMP2: BioMAP Diversity Plus: KF3CT Assay for TIMP metallopeptidase inhibitor 2 (TIMP2) Biomarker Activity (AID 2283071). Conditions: primary human keratinocytes with fibroblasts; actives raise or lower the signal. The essentials: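 Chemicals were dosed onto human skin primary co-cultures of keratinocytes and foreskin fibroblasts, and TIMP-2 was measured by ELISA after 24 hours. Activity in either direction was fitted relative to DMSO.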

Read-out in experiment [13]: Transforming growth factor beta 1 (TGFb1), TGFB1 (gene 7040)
As to the kind of experiment: BSK_KF3CT_TGFb1: BioMAP Diversity Plus: KF3CT Assay for Transforming growth factor beta 1 (TGFb1) Biomarker Activity (AID 2283072). Conditions: primary human keratinocytes with fibroblasts; actives raise or lower the signal. The method in brief: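 KF3CT co-culture (keratinocytes + fibroblasts), 24 h exposure → TGF-b1 ELISA → bidirectional fit, DMSO = baseline. Parallel SRB total-protein staining (0.1% SRB, 10% TCA fixation, 560 nm) for cytotoxicity.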

Read-out in experiment [14]: C-C motif chemokine 2 (Homo sapiens) (UniProt P13500)
As to the kind of experiment: BSK_KF3CT_MCP1: BioMAP Diversity Plus: KF3CT Assay for Monocyte Chemoattractant Protein 1 (MCP1/CCL2) Biomarker Activity (AID 2283073). To be noted: primary human keratinocytes with fibroblasts; actives raise or lower the signal. The method in brief:
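ELISA readout of MCP-1 after 24 h chemical dosing of a human skin primary co-culture of keratinocytes and foreskin fibroblasts. Activity was fitted in both directions against DMSO.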

Read-out in experiment [15]: Matrix Metallopeptidase 9 (MMP9), MMP9 (gene 4318)
The experiment is described as follows: BSK_KF3CT_MMP9: BioMAP Diversity Plus: KF3CT Assay for Matrix Metallopeptidase 9 (MMP9) Biomarker Activity (AID 2283074).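 For AC50: MMP9 protein level quantified by ELISA in the co-culture.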 To be noted: primary human keratinocytes with fibroblasts; actives raise or lower the signal. The method in brief:
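Values come from bidirectional fitting relative to DMSO of MMP-9 levels, which were measured by ELISA. Measurements were taken 24 h after chemical dosing of a keratinocyte and foreskin fibroblast co-culture.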

Read-out in experiment [16]: urokinase plasminogen activator (uPA), PLAU (gene 5328)
As to the kind of experiment: BSK_KF3CT_uPA: BioMAP Diversity Plus: KF3CT Assay for urokinase plasminogen activator (uPA) Biomarker Activity (AID 2283075). To be noted: primary human keratinocytes with fibroblasts; actives raise or lower the signal. The essentials:
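Values derive from bidirectional fitting against DMSO controls. Keratinocyte/foreskin fibroblast co-cultures received chemical; 24 h later uPA was detected by ELISA, with SRB total-protein staining in parallel wells for overt cytotoxicity.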

Read-out in the next experiment: CD40, CD40 (gene 958)
The experiment is described as follows: BSK_LPS_CD40: BioMAP Diversity Plus: LPS Assay for CD40 Biomarker Activity (AID 2283076). Conditions: primary human HUVEC with PBMC; actives raise or lower the signal. The method in brief:
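Cells were dosed, incubated 24 h, then assayed for CD40 by ELISA. Gain or loss of signal was analysed relative to DMSO controls. The culture paired human umbilical vein endothelium with peripheral blood mononuclear cells.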

Read-out in experiment [17]: E-selectin (Homo sapiens) (UniProt P16581)
As to the kind of experiment: BSK_LPS_Eselectin: BioMAP Diversity Plus: LPS Assay for Eselectin Biomarker Activity (AID 2283077). Conditions: primary human HUVEC with PBMC; actives raise or lower the signal. The essentials:
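Primary human vascular co-culture (endothelium plus PBMC) was dosed with chemical, then E-selectin quantified by ELISA at 24 h. Endpoint values derive from bidirectional curve fitting relative to DMSO.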

Read-out in experiment [18]: Interleukin-8 (IL8), CXCL8 (gene 3576)
As to the kind of experiment: BSK_LPS_IL8: BioMAP Diversity Plus: LPS Assay for Interleukin-8 (IL8) Biomarker Activity (AID 2283078). Conditions: primary human HUVEC with PBMC; actives raise or lower the signal. The essentials:
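Readout is IL-8 by ELISA, taken 24 h after compounds were added to LPS-stimulated endothelial/PBMC co-cultures. Both increases and decreases relative to DMSO control were scored through bidirectional fitting.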

Experiment [19] in a line: BSK_LPS_SRB: Viability Assessment in the BioMAP Diversity Plus: LPS Assay (AID 2283079).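 Note: total protein by sulforhodamine B absorbance as a cytotoxicity measure; measured one day after compound addition; fitted in both directions against DMSO so loss or gain of signal counts.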 Conditions: primary human HUVEC with PBMC. The essentials:
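Readout is SRB absorbance at 560 nm (0.1% stain, TCA-fixed parallel cultures) as a total-protein cytotoxicity measure. Cells: primary human umbilical vein endothelium plus peripheral blood mononuclear cells, 24 h after chemical exposure; DMSO served as baseline.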

A structure can be active in one record and inactive in another. The source made the active and inactive calls. Rule for the calls: active = hit-call score of the fitted dose curve at least 0.9, where 1 is the maximum; inactive = score below 0.9.

Sequence of E-selectin (Homo sapiens) (P16581 whole entry, looked up): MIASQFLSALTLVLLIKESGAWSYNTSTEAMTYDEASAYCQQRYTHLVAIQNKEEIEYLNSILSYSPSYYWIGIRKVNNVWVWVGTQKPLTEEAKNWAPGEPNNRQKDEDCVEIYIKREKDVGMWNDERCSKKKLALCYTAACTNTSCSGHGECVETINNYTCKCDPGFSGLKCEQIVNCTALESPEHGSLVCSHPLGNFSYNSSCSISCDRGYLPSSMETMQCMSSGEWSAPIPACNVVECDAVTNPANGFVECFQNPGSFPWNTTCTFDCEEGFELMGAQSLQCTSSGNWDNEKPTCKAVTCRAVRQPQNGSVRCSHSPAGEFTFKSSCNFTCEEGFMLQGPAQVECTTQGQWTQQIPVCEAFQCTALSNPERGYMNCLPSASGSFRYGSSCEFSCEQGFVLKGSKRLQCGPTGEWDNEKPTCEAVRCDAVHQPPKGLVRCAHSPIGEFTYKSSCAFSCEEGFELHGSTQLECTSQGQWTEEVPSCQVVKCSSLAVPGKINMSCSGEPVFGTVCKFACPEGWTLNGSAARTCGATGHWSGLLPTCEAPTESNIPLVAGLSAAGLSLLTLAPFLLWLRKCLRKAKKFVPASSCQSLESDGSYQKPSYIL

As to `CC1=NN(c2ccccc2)C(=O)C1`, the result in experiment [1], in [2], in experiment [3], in experiment [4], in experiment [5] and in experiment [6] was inactive. Also, the outcome in experiment [7], in experiment [8], in experiment [9], in experiment [10], in experiment [11] and in experiment [12] was inactive. In addition, the outcome in [13] is “inactive”; in [14], “inactive”; in experiment [15], “inactive”; in experiment [16], “inactive”; in the experiment with CD40, CD40 (gene 958), “inactive”; in experiment [17], “inactive”. For the same compound, the outcome in [18] and in [19] was inactive.
Consider `Cc1cccc2c1ccc1ccccc12`, for which the outcome in experiment [1], in experiment [2], in [3], in experiment [4], in [5] and in experiment [6] was inactive. Also, the result in [7], in experiment [8], in experiment [9], in [10], in experiment [11] and in [12] was inactive. In addition, the outcome was “inactive” in [13]; “inactive” in [14]; “inactive” in [16]; “inactive” in the experiment with CD40, CD40 (gene 958); “inactive” in [17]; “inactive” in experiment [18]. The outcome in experiment [19] was inactive.
On to `CN(CCO)S(=O)(=O)C(F)(F)C(F)(F)C(F)(F)C(F)(F)C(F)(F)C(F)(F)C(F)(F)C(F)(F)F`, for which the AC50 (in general, the concentration at which the activity in the assay is half-maximal) in experiment [1] is 0.0414 µM (active); in experiment [18], 4.94 µM (active). The result in [1], in experiment [2], in experiment [3], in experiment [4], in experiment [5] and in [6] was inactive. For the same compound, the outcome in experiment [7], in [8], in [9], in [10], in experiment [11] and in experiment [12] was inactive. The outcome was “inactive” in [14]; “inactive” in experiment [15]; “inactive” in experiment [16]; “inactive” with CD40, CD40 (gene 958); “inactive” in experiment [17]; “inactive” in experiment [18]. For the same compound, in experiment [19], the result was inactive.
For `O=C1OC2(c3ccccc31)c1cc(I)c(O)c(I)c1Oc1c2cc(I)c(O)c1I`, the AC50 is 4.57 µM (active) in experiment [1]; 6.04 µM (active) in [3]; 18.6 µM (active) in experiment [4]; 7.71 µM (active) in experiment [5]; 12 µM (active) in experiment [6]; 5.52 µM (active) in [7]. Besides, the AC50 in experiment [8] was 17.4 µM (active); in experiment [9], 18.4 µM (active); in experiment [11], 4.82 µM (active); in experiment [12], 2.44 µM (active); in [13], 3.45 µM (active); in [14], 3.51 µM (active). Further, the concentration at half-maximal activity (AC50) is 14.9 µM (active) in [15]; 9.05 µM (active) in experiment [16]; 8.71 µM (active) with CD40, CD40 (gene 958); 8.58 µM (active) in [17]. Also, the outcome in experiment [2], in experiment [10], in [18] and in experiment [19] was inactive.
As for `Clc1ccc(Nc2nnc(Cc3ccncc3)c3ccccc23)cc1`, the result in experiment [1], in experiment [2], in [3], in experiment [4], in experiment [5] and in experiment [6] was inactive. Besides, the outcome in experiment [7], in [8], in [9], in experiment [10], in experiment [11] and in [14] was inactive. Besides, the outcome in experiment [16] was “inactive”; in the experiment with CD40, CD40 (gene 958) it was “inactive”; in experiment [17] it was “inactive”; in experiment [18], “inactive”; in [19], “inactive”. The AC50 in experiment [12] was 3.02 µM (active); in experiment [13] it was 1.99 µM (active).

Values taken from PubChem BioAssay (EPA / NIEHS).
